In the supplement of paper PMC11732987, “Enantioselective OTUD7B fragment discovery through chemoproteomics screening and high-throughput optimisation” (Communications Chemistry, 2025):

Experiments:
Experiment in all cases: log2 ratio of Biotin-Ahx-Ub-VS probe labelling (fragment/DMSO); higher = less target engagement (more negative = stronger competition), active = hit call of the paper (q ≤ 0.05, log2 ratio ≤ -1)
Details in all cases: compound concentration: 200 uM; treatment time: 3 h
[1] = target: T1, USP19 (UniProt O94966)
T1 sequence (whole entry): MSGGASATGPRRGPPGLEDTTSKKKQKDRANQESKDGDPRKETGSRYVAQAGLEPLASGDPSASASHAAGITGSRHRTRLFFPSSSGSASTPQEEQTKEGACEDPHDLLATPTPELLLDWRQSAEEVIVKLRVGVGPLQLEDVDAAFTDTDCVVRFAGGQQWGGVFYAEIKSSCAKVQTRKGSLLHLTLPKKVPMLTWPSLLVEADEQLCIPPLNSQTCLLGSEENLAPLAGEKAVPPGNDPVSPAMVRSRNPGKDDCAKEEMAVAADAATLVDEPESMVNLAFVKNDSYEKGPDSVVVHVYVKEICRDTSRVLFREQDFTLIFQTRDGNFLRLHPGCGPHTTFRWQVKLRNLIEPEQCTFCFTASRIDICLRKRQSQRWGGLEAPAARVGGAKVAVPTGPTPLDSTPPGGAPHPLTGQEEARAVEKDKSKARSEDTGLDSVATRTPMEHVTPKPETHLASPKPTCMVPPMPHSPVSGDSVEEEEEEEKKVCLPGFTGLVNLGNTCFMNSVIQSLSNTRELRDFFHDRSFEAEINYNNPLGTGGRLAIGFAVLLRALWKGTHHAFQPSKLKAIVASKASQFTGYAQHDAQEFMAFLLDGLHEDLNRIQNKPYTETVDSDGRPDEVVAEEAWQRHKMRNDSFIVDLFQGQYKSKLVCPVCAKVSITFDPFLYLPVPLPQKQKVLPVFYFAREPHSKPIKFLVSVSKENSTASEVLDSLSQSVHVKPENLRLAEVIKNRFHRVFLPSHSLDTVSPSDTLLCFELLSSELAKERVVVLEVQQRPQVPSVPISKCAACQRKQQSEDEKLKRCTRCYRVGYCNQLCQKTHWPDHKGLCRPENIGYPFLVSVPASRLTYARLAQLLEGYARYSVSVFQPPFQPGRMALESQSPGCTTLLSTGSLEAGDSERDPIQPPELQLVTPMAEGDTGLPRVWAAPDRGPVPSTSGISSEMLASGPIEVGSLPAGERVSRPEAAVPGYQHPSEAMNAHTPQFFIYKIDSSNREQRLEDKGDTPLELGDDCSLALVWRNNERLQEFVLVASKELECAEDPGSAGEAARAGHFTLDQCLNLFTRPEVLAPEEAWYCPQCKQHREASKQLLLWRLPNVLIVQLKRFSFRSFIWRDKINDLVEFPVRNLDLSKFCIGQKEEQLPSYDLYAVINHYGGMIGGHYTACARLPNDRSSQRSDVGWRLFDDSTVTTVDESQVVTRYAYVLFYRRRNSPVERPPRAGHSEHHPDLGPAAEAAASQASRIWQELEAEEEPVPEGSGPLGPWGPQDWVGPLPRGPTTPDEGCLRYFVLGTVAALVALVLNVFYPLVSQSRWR
Outline: (§1)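 HEK293T lysate, 495 µg per sample in Tris/CHAPS/IGEPAL buffer with protease inhibitors, was treated in triplicate with fragment at 200 µM or vehicle for 3 h and then with Biotin-Ahx-Ub-VS at 0.5 µM final for 1 h. Labelled DUBs were NeutrAvidin-enriched, digested with LysC and trypsin, and run by diaPASEF LC-MS/MS. Spectronaut label-free quantities were global-median-normalised, and values are average log2 fragment/vehicle ratios by unpaired t-test on proteins with ≥2 unique peptides.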

[2] = target: T2, USP22 (UniProt Q9UPT9)
T2 sequence (whole entry): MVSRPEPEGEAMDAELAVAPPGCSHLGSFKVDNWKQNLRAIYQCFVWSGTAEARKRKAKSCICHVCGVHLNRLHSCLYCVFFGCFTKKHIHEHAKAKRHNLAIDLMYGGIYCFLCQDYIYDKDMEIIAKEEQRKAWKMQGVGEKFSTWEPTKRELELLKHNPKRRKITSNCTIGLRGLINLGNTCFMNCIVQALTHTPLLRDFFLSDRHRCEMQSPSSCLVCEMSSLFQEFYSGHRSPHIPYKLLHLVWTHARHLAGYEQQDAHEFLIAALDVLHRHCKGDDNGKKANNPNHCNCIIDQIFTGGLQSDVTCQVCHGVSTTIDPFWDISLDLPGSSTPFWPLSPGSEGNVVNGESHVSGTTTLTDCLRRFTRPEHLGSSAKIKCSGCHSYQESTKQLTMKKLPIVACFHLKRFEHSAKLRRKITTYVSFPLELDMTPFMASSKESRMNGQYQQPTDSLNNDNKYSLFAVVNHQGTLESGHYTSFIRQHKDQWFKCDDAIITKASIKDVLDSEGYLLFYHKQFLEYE
Outline: as §1

[3] = target: USP24 (UniProt Q9UPU5)
Outline: as §1

[4] = target: T3, USP25 (UniProt Q9UHP3)
T3 sequence (whole entry): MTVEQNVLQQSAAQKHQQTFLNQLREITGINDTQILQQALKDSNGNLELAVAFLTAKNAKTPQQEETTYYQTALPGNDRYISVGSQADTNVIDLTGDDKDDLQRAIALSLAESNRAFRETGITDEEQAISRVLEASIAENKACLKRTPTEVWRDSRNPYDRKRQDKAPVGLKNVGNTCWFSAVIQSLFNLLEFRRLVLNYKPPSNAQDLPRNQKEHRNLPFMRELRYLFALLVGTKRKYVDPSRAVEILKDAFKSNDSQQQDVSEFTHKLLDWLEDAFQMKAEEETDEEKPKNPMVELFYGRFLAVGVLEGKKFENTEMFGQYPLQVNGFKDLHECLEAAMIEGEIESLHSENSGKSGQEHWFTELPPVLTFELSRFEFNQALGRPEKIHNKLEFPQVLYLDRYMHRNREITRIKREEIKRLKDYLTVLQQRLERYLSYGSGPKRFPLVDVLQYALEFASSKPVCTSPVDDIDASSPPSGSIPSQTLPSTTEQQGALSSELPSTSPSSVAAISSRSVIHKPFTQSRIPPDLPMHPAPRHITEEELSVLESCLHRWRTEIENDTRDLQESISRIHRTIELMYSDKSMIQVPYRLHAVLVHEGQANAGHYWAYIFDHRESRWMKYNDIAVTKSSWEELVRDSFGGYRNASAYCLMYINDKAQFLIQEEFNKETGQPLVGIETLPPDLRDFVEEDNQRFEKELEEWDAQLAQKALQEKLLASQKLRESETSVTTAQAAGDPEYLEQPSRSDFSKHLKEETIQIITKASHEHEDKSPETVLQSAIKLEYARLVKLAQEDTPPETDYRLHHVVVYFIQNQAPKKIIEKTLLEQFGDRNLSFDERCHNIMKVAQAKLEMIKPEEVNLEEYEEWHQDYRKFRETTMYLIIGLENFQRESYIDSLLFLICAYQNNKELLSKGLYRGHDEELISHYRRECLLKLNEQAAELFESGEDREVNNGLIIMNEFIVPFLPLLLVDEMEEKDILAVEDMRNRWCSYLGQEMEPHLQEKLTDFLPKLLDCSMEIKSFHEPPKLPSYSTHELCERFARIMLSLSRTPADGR
Outline: as §1

[5] = target: T4, USP28 (UniProt Q96RU2)
T4 sequence (whole entry): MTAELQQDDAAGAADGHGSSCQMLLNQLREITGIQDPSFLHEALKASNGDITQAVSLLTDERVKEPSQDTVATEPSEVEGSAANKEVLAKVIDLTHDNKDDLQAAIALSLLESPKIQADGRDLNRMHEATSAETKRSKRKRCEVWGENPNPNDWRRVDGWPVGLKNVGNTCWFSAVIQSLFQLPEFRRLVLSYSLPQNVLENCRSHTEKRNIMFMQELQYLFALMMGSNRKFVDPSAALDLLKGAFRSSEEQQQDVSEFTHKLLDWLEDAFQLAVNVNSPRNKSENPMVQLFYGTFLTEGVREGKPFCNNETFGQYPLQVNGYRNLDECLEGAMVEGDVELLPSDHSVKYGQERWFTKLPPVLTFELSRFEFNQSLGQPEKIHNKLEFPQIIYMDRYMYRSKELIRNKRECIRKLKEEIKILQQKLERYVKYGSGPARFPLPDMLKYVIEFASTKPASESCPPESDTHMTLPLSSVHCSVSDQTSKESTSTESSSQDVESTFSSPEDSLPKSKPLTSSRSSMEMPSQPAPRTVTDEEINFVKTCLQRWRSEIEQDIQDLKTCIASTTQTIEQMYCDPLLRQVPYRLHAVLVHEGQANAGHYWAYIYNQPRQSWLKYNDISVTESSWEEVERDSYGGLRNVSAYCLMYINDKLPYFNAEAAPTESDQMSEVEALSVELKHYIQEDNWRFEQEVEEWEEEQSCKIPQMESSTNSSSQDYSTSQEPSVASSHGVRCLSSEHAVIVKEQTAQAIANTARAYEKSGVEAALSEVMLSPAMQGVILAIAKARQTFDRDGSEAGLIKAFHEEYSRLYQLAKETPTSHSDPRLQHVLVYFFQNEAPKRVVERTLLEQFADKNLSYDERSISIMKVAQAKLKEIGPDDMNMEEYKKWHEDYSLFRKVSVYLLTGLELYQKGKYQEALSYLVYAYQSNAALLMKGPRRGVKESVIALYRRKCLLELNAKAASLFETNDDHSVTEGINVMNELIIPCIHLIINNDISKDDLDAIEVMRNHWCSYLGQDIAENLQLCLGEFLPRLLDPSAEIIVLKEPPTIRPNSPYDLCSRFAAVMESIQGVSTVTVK
Outline: as §1

Measured: log2 ratio of Biotin-Ahx-Ub-VS probe labelling

Chain of USP24 (Q9UPU5 whole entry): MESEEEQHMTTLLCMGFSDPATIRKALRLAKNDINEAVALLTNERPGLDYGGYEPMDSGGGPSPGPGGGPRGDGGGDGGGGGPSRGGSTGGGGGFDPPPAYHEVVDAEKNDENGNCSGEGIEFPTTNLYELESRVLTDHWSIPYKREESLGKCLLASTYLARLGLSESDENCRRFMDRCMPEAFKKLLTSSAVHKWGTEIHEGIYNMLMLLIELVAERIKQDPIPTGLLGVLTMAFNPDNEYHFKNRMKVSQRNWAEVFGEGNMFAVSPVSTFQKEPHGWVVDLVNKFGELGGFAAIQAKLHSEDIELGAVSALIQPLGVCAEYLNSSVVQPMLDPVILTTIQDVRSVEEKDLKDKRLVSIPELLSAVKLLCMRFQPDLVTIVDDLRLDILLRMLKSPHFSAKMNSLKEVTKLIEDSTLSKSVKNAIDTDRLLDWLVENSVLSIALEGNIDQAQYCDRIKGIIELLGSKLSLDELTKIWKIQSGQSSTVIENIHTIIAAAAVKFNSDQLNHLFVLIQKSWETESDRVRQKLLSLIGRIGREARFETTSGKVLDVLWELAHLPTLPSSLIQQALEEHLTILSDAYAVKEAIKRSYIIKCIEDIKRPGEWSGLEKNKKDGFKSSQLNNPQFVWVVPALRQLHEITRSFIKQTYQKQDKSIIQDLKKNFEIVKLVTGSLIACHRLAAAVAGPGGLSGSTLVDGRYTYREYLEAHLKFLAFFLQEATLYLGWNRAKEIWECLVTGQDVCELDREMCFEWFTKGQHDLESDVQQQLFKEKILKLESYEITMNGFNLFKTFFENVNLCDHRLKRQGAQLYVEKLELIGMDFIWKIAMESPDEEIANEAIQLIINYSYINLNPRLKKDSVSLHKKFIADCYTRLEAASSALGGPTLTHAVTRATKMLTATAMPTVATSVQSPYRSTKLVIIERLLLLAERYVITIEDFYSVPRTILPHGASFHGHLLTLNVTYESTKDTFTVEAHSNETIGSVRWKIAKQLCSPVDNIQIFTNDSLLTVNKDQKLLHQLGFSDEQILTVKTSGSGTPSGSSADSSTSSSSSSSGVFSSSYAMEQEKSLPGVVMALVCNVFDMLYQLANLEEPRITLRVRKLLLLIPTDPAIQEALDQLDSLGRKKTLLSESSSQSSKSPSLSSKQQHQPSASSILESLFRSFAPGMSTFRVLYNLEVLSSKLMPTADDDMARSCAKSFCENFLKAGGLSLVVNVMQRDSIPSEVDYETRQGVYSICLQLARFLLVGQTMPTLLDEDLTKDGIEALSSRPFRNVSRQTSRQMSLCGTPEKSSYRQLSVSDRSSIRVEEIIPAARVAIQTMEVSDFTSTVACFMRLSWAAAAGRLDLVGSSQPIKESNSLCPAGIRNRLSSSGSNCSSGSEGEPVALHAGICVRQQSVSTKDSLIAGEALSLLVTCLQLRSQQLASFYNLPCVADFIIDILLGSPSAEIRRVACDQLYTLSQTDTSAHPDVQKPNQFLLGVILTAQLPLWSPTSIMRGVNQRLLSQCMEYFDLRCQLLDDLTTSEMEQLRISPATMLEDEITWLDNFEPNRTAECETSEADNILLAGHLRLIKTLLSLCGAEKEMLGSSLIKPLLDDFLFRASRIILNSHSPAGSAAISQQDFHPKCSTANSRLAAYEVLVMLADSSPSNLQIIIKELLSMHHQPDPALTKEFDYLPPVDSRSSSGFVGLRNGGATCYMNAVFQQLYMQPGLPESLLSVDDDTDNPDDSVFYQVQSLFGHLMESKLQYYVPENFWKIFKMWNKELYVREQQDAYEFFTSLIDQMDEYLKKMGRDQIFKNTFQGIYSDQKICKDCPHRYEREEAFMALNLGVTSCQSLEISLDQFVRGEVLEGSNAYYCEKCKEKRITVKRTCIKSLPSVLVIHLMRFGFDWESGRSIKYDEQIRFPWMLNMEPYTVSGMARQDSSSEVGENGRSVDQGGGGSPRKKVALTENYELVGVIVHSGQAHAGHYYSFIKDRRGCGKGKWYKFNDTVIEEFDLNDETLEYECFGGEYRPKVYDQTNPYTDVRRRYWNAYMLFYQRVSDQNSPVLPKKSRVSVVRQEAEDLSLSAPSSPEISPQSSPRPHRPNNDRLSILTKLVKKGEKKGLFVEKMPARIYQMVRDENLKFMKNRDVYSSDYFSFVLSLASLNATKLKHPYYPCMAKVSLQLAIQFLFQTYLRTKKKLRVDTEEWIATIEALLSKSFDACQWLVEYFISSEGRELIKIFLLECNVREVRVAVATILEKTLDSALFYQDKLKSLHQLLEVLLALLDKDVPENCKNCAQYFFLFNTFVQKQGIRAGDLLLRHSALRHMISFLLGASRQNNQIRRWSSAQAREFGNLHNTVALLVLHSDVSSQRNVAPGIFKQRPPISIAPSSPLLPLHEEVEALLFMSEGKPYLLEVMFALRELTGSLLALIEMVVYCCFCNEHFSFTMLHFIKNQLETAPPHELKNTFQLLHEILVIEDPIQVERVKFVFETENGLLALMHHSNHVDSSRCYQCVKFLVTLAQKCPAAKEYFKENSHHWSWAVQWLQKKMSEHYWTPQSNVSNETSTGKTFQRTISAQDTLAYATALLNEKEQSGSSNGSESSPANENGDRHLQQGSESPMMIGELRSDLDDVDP

CN(Cc1nc2ccccc2[nH]1)C(=O)CCl.Cl
inactive: [1] -0.0932 | [2] 0.243 | [3] -0.721 | [4] 0.0889 | [5] -0.218
